This note sets out measurements from PubChem BioAssay (NCATS).

Results filed as inconclusive are left out. Unmarked numbers belong to inactive results. The source made the active and inactive calls. Calls come from the whole dose curve; as a rule, active = well fitted curve in the direction sought with a large enough effect; inconclusive = small, poorly fitted or top-dose-only effect, or another doubt; inactive = no such curve, though single readings can be large; an effect the other way counts as inactive or inconclusive.

Experiment [1] relates to Zika virus NS2B-NS3 protease (linked construct). Nature of the experiment: Primary screen NINDS Rhodamine qHTS for Zika virus inhibitors (AID 1347160). Note: nearly all actives have a fitted effect of over 55% in size. Note: potency is the fitted concentration of half-maximal effect. The procedure, abridged:
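In 10 mM Tris-HCl pH 8.0 containing 0.01% Tween 20, linked NS2B-NS3 protease (25 nM final) is exposed to test compounds for 15 min. Cleavage of 1.5 microM Rhodamine110 substrate is tracked by fluorescence over 15 min.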

The nature of experiment [2]: Panc-1005 Cancer Cell Toxicity qHTS against the NCATS CANVASS Library (AID 1347349). Note: nearly all actives have a fitted effect of over 60% in size. Note: potency is the fitted concentration of half-maximal effect. The procedure, abridged: (§1)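 1000 cells/well seeded and rested 4 h at 37 °C before pin transfer of compounds in an 11-pnt series. Exposure 72 h at 37 °C/5% CO2; viability by CellTiter-Glo luminescence after 15 min at room temperature.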
(In general: Quantitative high-throughput screening tests each substance at several concentrations.)

The nature of experiment [3]: SW1088 Cancer Cell Toxicity qHTS against the NCATS CANVASS Library (AID 1347350). Note: nearly all actives have a fitted effect of over 75% in size. Note: potency is the fitted concentration of half-maximal effect. The procedure, abridged: as §1
A short description of experiment [4]: COV-362 Cancer Cell Toxicity qHTS against the NCATS CANVASS Library (AID 1347352). Note: potency is the fitted concentration of half-maximal effect. The procedure, abridged: (§2)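 qHTS cytotoxicity: compounds tested in 11 concentrations on 1000 seeded cells per well over 72 h; bortezomib served as control; signal from CellTiter-Glo luminescence.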
Experiment [5] in a line: A2780 Cisplatin Sensitive Ovarian Cancer Cell Toxicity qHTS against the NCATS CANVASS Library (AID 1347353). Note: nearly all actives have a fitted effect of over 60% in size. Note: potency is the fitted concentration of half-maximal effect. The procedure, abridged: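 Seventy-two-hour exposure of cisplatin-sensitive A2780 ovarian cells to an 11-concentration qHTS series; cytotoxicity is inferred from loss of ATPLite luminescence. Bortezomib titration served as positive control.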
Experiment [6] can be described thus: UWB1.289-WTBRCA1 Cancer Cell Toxicity qHTS against the NCATS CANVASS Library (AID 1347354). Note: potency is the fitted concentration of half-maximal effect. The procedure, abridged:
as §2

Experiment [7] is described as follows: HEK-293 Cancer Cell Toxicity qHTS against the NCATS CANVASS Library (AID 1347355). For outcome: series mostly up to about 46 µM. Note: nearly all actives have a fitted effect of over 65% in size. Note: potency is the fitted concentration of half-maximal effect. The procedure, abridged:
as §2

The nature of experiment [8]: KB-8-5-11 Cancer Cell Toxicity qHTS against the NCATS CANVASS Library (AID 1347364). Note: nearly all actives have a fitted effect of over 75% in size. Note: potency is the fitted concentration of half-maximal effect. The procedure, abridged:
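Natural products were titrated in 11 points onto KB-8-5-11 cells, 500 per well, and cytotoxicity was scored from CellTiter-Glo luminescence after 72 hr culture.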

Experiment [9] in a line: SDT Cancer Cell Toxicity qHTS against the NCATS CANVASS Library (AID 1347365). Note: nearly all actives have a fitted effect of over 60% in size. Note: potency is the fitted concentration of half-maximal effect. The procedure, abridged: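 Dispense 500 SDT cells per well; pin-transfer compounds; incubate 72 hr at 37C, 5% CO2, 95% RH; add CellTiterGlo and read luminescence.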
A short description of experiment [10]: G06 Cancer Cell Toxicity qHTS against the NCATS CANVASS Library (AID 1347368). Note: nearly all actives have a fitted effect of over 60% in size. Note: potency is the fitted concentration of half-maximal effect. The procedure, abridged: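 Cytotoxicity toward canine glioma G06 cells is scored from cellular ATP via luminescence after 72 hr compound exposure at 500 cells/well.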
The target of experiment [11] is Nuclear receptor subfamily 1 group I member 3 (Homo sapiens) (UniProt Q14994). Nature of the experiment: qHTS for Constitutive Androstane Receptor (CAR) Antagonist screened against the NCATS CANVASS Library (AID 1347372). Note: potency is the fitted concentration of half-maximal effect. The procedure, abridged:
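HepG2-CYP2B6-hCAR double-stable cells plated, 4hr attach; cpd pin-transferred; CITCO 50 nM final; 24hr 37C/5% CO2; CellTiter-Fluor 1hr (fluorescence), then ONE-Glo luminescence.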

Experiment [12] in a line: DH5-alpha competent E. coli microbial cell viability qHTS against the NCATS CANVASS Library (AID 1347377). The conditions noted are these: outcome: dose series up to 46.1 µM unless noted. The procedure, abridged: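 Cell viability of competent DH5-alpha E. coli is scored from ATP content by luminescence. Cells sit overnight at 37C with compound across an 11-point concentration series.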

The nature of experiment [13]: qHTS assay for small molecule disruptors of mitochondrial membrane potential screened against the NCATS CANVASS Library (AID 1347389). Note: nearly all actives have a fitted effect of over 60% in size. Note: potency is the fitted concentration of half-maximal effect. The procedure, abridged: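 Compounds tested in 11-point qHTS series on HepG2 cells for 1 hr; membrane-potential dye added for 30 min at 37C. Lower red-to-green ratio indicates loss of potential.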
Experiment [14] in a line: qHTS for activators of Nrf2/ARE signaling pathway screened against the NCATS CANVASS Library (AID 1347391). Note: nearly all actives have a fitted effect of over 60% in size. Note: potency is the fitted concentration of half-maximal effect. The procedure, abridged:
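Cells carrying an ARE-driven beta-lactamase reporter (HepG2 background) are dosed for 16 h, then stained with CCF4. Cell viability in the same wells is measured by CellTiter-Glo luminescence.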

Experiment [15] can be described thus: qHTS for activators of dead-cell proteases activity screened against the NCATS CANVASS Library (AID 1347392).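 Note: luminescence from protease leaking out of membrane-damaged cells cleaving impermeant substrate; rising signal means more cytotoxicity.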 The procedure, abridged: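 Compounds are pin-transferred onto attached HepG2 cells, giving 11 final concentrations. After 5 h at 37C, AAF-aminoluciferin reagent is added and luminescence is recorded at room temperature.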
Experiment [16] in a line: qHTS for inhibitors of Wild type Zika virus screened against the NCATS CANVASS Library (AID 1347396).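 Note: ATP luminescence of surviving cells so rescue from viral cell killing; series mostly up to about 46 µM.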 The procedure, abridged:
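Luminescent CellTiter Glo read-out of virus-induced cytotoxicity, 72 h post-infection, in Vero 766 cells. Compounds were tested at 11 concentrations; uninfected, vehicle-treated wells defined 100% inhibition.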

Experiment [17] can be described thus: Redox Reaction Profiling qHTS: Assay Interference Panel against the NCATS CANVASS Library (AID 1347401). The procedure, abridged:
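Cell-free redox surrogate: 5 uM resazurin + 200 uM DTT, 50 mM HEPES pH 7.3/50 mM NaCl; cpds pinned, 11-pt qHTS; Ex525/Em598 read t0 and t=15 min, dark.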

The test system of experiment [18] is NAD(P)H diaphorase (Clostridium kluyveri). Nature of the experiment: Diaphorse counterscreen qHTS: Assay Interference Panel against the NCATS CANVASS Library (AID 1347362). Note: potency is the fitted concentration of half-maximal effect. The procedure, abridged:
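Counterscreen for coupling-enzyme interference: resorufin fluorescence from resazurin/NADH turnover, read after 5 min at room temperature. Compounds were tested over an 11-point series after 15 min dark preincubation with diaphorase in PBS-Tween.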

Experiment [19] is described as follows: qHTS for Hypoxia signaling pathway (HIF-1) agonists against the NCATS CANVASS Library (AID 1347375). Note: potency is the fitted concentration of half-maximal effect. The procedure, abridged:
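Inducers of HIF-1 signaling were detected in ME-180 cells bearing an HRE-driven beta-lactamase reporter after 17 h compound exposure. Activity came from CCF4-AM FRET emission ratio (460/530 nm) in qHTS format.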

The nature of experiment [20]: qHTS for Activators of p53 Stress Response Pathway screened against the NCATS CANVASS Library (AID 1347388). The procedure, abridged:
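Beta-lactamase reporter driven by p53 response elements in HCT-116 cells, read as the 460 nm/530 nm emission ratio after CCF4 loading, following 16 h of exposure to an 11-point series. Cell viability was measured in the same wells by CellTiter-Glo luminescence.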

Nuclear receptor subfamily 1 group I member 3 (Homo sapiens), sequence (Q14994 whole entry, looked up): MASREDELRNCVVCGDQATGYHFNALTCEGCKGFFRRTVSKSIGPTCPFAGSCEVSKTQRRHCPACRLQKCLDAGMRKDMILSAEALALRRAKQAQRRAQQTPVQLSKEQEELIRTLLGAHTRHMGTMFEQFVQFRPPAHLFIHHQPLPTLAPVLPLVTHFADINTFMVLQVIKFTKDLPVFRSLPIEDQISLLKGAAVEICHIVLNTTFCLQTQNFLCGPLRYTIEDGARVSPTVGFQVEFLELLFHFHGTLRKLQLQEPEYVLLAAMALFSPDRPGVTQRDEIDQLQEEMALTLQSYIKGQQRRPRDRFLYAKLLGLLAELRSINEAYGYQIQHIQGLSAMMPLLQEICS

On to `C[C@@H]1O[C@@H](Oc2c(-c3ccc(O)cc3)oc3cc(O)cc(O)c3c2=O)[C@H](O)[C@H](O)[C@H]1O`, for which the Potency in experiment [1] was 44 µM (active). Also, the Potency result in [2], in [3], in experiment [4], in experiment [5], in experiment [6] and in experiment [7] was “inactive” in each case. Further, the Potency entry in experiment [8], in [9], in experiment [10], in experiment [11], in experiment [13] and in experiment [14] was “inactive” each time. In addition, the Potency entry in experiment [15], in [16] and in experiment [17] was “inactive” each time. For the same compound, the compound was classed as inactive in [12].

In the case of `C/C=C/C(=O)[C@@H](C)C1=CC(=O)C2=C(O[C@@]34CC[C@H](O)C(C)(C)[C@@H]3CC[C@H](C)[C@@]4(C)C2)C1=O`, the Potency in experiment [1] was 49.3 µM (active); in experiment [2], 4.21 µM (active); in [3] it was 7.49 µM (active); in [5] it was 1.66 µM (active); in [7] it was 2.96 µM (active); in experiment [18] it was 8.61 µM (active). For the same compound, the Potency in experiment [8] is 14.8 µM (active); in [9] it was 2.96 µM (active); in experiment [10] it was 3.32 µM (active); in experiment [11], 20.9 µM (active); in experiment [13], 16.6 µM (active); in [14] it was 1.86 µM (active). In experiment [12], the compound was called inactive. Also, in experiment [17], the Potency result is “inactive”.

For `O=C1CC(c2cc(O)cc(O)c2)Oc2cc(O)ccc21` (stereo not drawn), the Potency entry in experiment [2], in [3], in [4], in experiment [6], in experiment [8] and in [11] was “inactive” in each case. The Potency entry in experiment [19], in experiment [20], in experiment [15], in [16] and in experiment [17] was “inactive” each time. Further, the results for the Potency in [5] and in experiment [13] were 3.72 µM (active) and 7.41 µM (active), respectively. Further, the result in [12] was inactive.

For the compound `CCCCCCCCC[C@@H]1C[C@@H]2CC[C@H]3[C@@H](C(=O)OCCCCN=C(N)N)[C@@H](C)N=C(N1)N23`, the Potency result in experiment [1], in experiment [18], in experiment [20], in [13], in [14] and in experiment [15] was “inactive” in each case. The Potency entry in experiment [16] and in [17] was “inactive” in each case. The Potency in experiment [2] is 14.7 µM (active); in [3], 13.1 µM (active); in experiment [4], 13 µM (active); in [7] it was 11.5 µM (active); in experiment [9], 2.58 µM (active); in [10] it was 2.05 µM (active).

With `Oc1ccc(C2c3c(O)cc(O)cc3[C@@H]3C(c4ccc(O)cc4)c4c(O)cc(O)cc4[C@H]23)cc1` (stereo partly drawn), the Potency entry in [3], in experiment [4], in [6], in [7], in [18] and in experiment [8] was “inactive” each time. Besides, the Potency result in [9], in experiment [10], in experiment [11], in [19], in [14] and in experiment [15] was “inactive” in each case. The Potency entry in [16] and in experiment [17] was “inactive” throughout. Moreover, the call in experiment [12] was inactive.

As for `O=Cc1ccc2n1C[C@@]1(OC2)O[C@H](CO)[C@@H](O)[C@@H]1O`, the Potency entry in [2], in [3], in experiment [4], in experiment [5], in experiment [6] and in experiment [7] was “inactive” in each case. The Potency entry in experiment [18], in [8], in experiment [9], in [10], in experiment [11] and in experiment [19] was “inactive” each time. Further, the Potency result in experiment [20], in [13], in [14], in experiment [15], in [16] and in [17] was “inactive” each time. Moreover, in [12], the compound was called inactive.

In the case of `CN1CC[C@]2(c3cccc4c3N[C@@H]3N(C)CC[C@]43[C@@]34CCN(C)[C@@H]3Nc3c([C@]56CCN(C)[C@H]5Nc5ccccc56)cccc34)c3ccccc3N[C@H]12`, the Potency was 6.68 µM (active) in experiment [2]; 18.8 µM (active) in experiment [3]; 5.94 µM (active) in [4]; 9.35 µM (active) in [5]; 10.6 µM (active) in [6]; 2.96 µM (active) in experiment [7]. The Potency in [8] was 9.35 µM (active); in [9] it was 1.32 µM (active); in experiment [10], 2.64 µM (active); in [11] it was 26.3 µM (active); in experiment [19] it was 9.41 µM (active). Moreover, the Potency result in [18], in [13], in [14] and in [17] was “inactive” in each case.
